B2AR arrestin ag: qHTS assay of beta-arrestin-biased ligands of beta2-adrenergic receptor: NCGC Sytravon Library Screen. Beta-2 adrenergic receptor (Homo sapiens), P07550. HTLA Tango cells, beta-arrestin recruitment, luciferase luminescence, 18 h. Potency, µM (highest dose often 46.1 µM), usual class: activators. 44,000 tested, under 10 active
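Tango cells (recombinant beta2-AR, beta-arrestin, tTA-driven luciferase), 1500/well in DMEM 1% FBS, treated 18 h at 37 °C with compounds up to 46 µM; luciferin mix added, luminescence read after 15 min; %activity curves fitted and curve-classed.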
NTMT1 inhibitor: Primary qHTS for Inhibitors of N-terminal methyltransferase 1 (NTMT1): MTaseGlo Assay | Potency, µM (titrated, usually from 114 µM), usual class: inhibitors | AID 1645870, 2021 | hit rate 2.5% among 59,000 | NTMT1 MTase-Glo SAH luminescence, purified enzyme; further: nearly all actives have a fitted effect of over 65% in size
Target sequence (Q9BV86 whole entry, looked up): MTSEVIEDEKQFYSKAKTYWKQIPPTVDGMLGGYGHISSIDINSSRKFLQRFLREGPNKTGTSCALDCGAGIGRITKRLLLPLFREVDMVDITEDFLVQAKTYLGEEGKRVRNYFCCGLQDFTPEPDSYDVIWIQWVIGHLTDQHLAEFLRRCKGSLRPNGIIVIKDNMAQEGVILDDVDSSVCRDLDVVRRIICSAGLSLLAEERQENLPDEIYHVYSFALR
GALK inh: qHTS Assay for Inhibitors of Human Galactokinase (GALK): NCGC Sytravon Library Screen; P51570; recombinant GALK, Kinase-Glo ATP luminescence, 1 h; Potency, µM (highest dose often 57.5 µM), usual class: inhibitors; 44,000 tested, under 10 active; AID 1347072, 2019
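Compounds were pinned into ATP buffer, then GALK-galactose mix was added (final 5 nM enzyme, 35 uM ATP, 100 uM galactose, pH 8.0). After 1 h at room temperature, Kinase-Glo Plus was added and luminescence read.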
GPR32 ag: qHTS for Agonists of Human Resolvin D1 Receptor DRV1; Probable G-protein coupled receptor 32 (Homo sapiens), O75388; CHO-K1 GPR32 beta-arrestin PathHunter luminescence, 90 min; zero percent set by DMSO-only wells; activation, % at 76.9 µM; hit rate 2.5% among 48,000;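 active means activation of at least 60% and not above a set upper limit, about 1 call in 100 departs from these limits; inconclusive means activation of 40% to 60%, or above that upper limit; inactive means activation under 40%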
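Cells are plated overnight, treated with compounds in DMSO for 90 minutes at 37 °C, and developed with PathHunter detection reagent for 1 hour before luminescence is read; signal reflects beta-arrestin binding to GPR32 in engineered CHO-K1 cells.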
GALC G270D act: A Novel Cell-Based Assay to Identify Small Molecules for B -Galactocerebrosidase; P54803; 145M-Twi-hGALC-G270D cells, HMU-beta-Gal fluorescence, 48 h; Potency, µM (series often up to 57.5 µM), most hits filed as activators; hit rate 0.1% among 45,000; AID 1159614, 2016; further: nearly all actives have a fitted effect of over 65% in size
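qHTS, 1536-well; 145M-Twi-hGALC-G270D cells (WT line also made) in DMEM/F12 + 10% FBS; compound incubation on live cells; HMU-β-gal 0.1 mM final, pH 5.2, NaTC; carbonate stop; fluorescence increase = enhanced residual activity.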
TSG101-PTAP inh: qHTS Validation Assay for Inhibitors of HIV-1 Budding by Blocking the Interaction of PTAP/TSG101: Sytravon Library Screen | AID 1347069, 2019 | Fluorescence polarization, FITC-PTAP peptide/Tsg101, 20 min | Potency, µM (titrated, usually from 115 µM), most hits filed as inhibitors | 44,000 tested, under 10 active
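Fluorescence polarization binding of Tsg101 binding domain (10 uM final) to FITC-labeled PTAP-motif peptide (50 nM final) in HEPES pH 7.5/NaCl/Tween 20/EDTA/TCEP buffer; 20 min at r.t. Actives by curve class, <25 µM, efficacy <60% inhibition.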
A number is an active result; 0 = inactive; ? = inconclusive; - = not tested or not shown; ! = not confirmed by another sample; [ ] = remark or other dose. In the library only some 3.6% were active in any assay of this set; here they are far more common. Unless noted, the call rests on the fitted dose curve; in most records, active means well fitted curve in the direction sought with a large enough effect; inconclusive means small, poorly fitted or top-dose-only effect, or another doubt; inactive means no such curve, though single readings can be large; an effect the other way counts as inactive or inconclusive.

SMILES	B2AR arrestin ag	NTMT1 inhibitor	GALK inh	GPR32 ag	GALC G270D act	TSG101-PTAP inh
N#C/C(=C\c1ccc(-c2ccc(C(=O)O)cc2)o1)c1nc2ccccc2[nH]1	0	45µM	0	0	0	0
COc1cccc(Nc2nc3cc(C)ccc3nc2NS(=O)(=O)c2ccc(Cl)cc2)c1	0	0	0	0	0	0
Fc1ccc(-n2ncc3c(Nc4ccc5c(c4)OCCO5)ncnc32)cc1	0	0	0	92	0	0
Cc1ccc(CNS(=O)(=O)c2ccc3c(c2)CCN3S(C)(=O)=O)cc1	0	50µM	0	0	0	0
CN1CCN(CCCNC(=O)c2cnn(-c3ccccc3)c2C2CCN(C(=O)OC(C)(C)C)CC2)CC1	0	0	0	0	0	0
Cc1ccc(NC(=O)Nc2ccc3nc(N4CCN(C)CC4)cc(C)c3c2)cc1F	0	0	0	93.6	0	0
CCC1(O)CC2CN(CCc3c([nH]c4ccccc34)[C@@](C(=O)OC)(c3cc4c(cc3OC)N(C=O)C3[C@]45CCN4CC=C[C@@](CC)([C@@H](OC(C)=O)[C@]3(O)C(=O)OC)[C@H]45)C2)C1 (stereo partly drawn)	-	-	-	0	-	-
Cc1cc(C)c2c(N)c(C(=O)Nc3ccccc3C(F)(F)F)sc2n1	0	0	0	89	0	0
N#Cc1c(-c2ccc(Cl)c([N+](=O)[O-])c2)no[n+]1[O-]	-	0	-	-	-	-
OCCN1CCN(CCCN2c3ccccc3Sc3ccc(Cl)cc32)CC1	-	?	-	0	0	-
Cc1ccc(NC(=O)CSc2nc(-c3cccs3)nc3cc(=O)[nH]n23)cc1	0	-	0	99	-	0
CCOc1ccc(-n2c(SCC(=O)N3CCCCCC3)nc3c([nH]c4ccccc43)c2=O)cc1	0	?	0	0	0	0
COc1ccc(C2CC(=O)N3CN(C4CCCCC4)CSC3=C2C#N)c(OC)c1 (stereo not drawn)	0	15.8µM	0	0	0	0
CC/C=C\C(O)C(O)C1=C(C)C(=O)C2(O1)C(=O)NC(OC)(C(=O)c1ccccc1)C2O (stereo not drawn)	-	0	-	-	-	-
C#CC(C)(CC)NC(=O)Cn1nnc(-c2ccc(OCc3ccccc3C)cc2)n1 (stereo not drawn)	0	0	0	62	0	0
COc1ccc(NC(=O)c2sc3nc4c(cc3c2N)CN(C(C)C)CC4)c(OC)c1	0	?	0	81	0	0
Cn1nnnc1Sc1ncnc2scc(-c3ccc(Cl)cc3)c12	-	0	-	-	-	-
O=S(=O)(Nc1ccc(F)cc1F)c1ccc(-n2cccn2)cc1	0	0	0	74.7	0	0
COc1ccc2c(c1)c(=O)c(S(=O)(=O)c1ccc(C)cc1)cn2Cc1ccccc1C	0	0	0	0	0	0
Cc1nc(-c2cccc(F)c2)sc1CCNC(=O)Cc1ccc(F)cc1	0	?	0	88	0	0
COC1CC(=O)C23C(=O)NC(CC(C)C)C2C(C)C(C)=CC3/C=C(\C)CCC(O)C1O (stereo not drawn)	-	0	-	-	-	-
Cc1ccc(NC(=O)[C@H]2CCCN(C(=O)c3c(C)cccc3F)[C@H]2c2ccc(NC3CCCC3)cc2)cc1C(F)(F)F	-	0	-	-	-	-
Cc1cccc(C(=O)Nc2ccc3oc(-c4cccc5c(Br)cccc45)nc3c2)c1	0	0	0	0	0	0
COc1ccc(NC(=O)c2sc3nc4c(cc3c2N)CN(Cc2ccccc2)CC4)cc1	0	?	0	0	0	0
CC(=O)OC[C@]12[C@@H](OC(=O)c3ccoc3)C[C@@H]3[C@@H](OC(C)=O)[C@]1(OC3(C)C)[C@@](C)(O)C[C@H](OC(=O)c1ccoc1)[C@@H]2OC(=O)c1ccoc1	-	0[12.6 µM]	-	-	-	-
O=C(O)c1cccnc1Nc1cccc(C(F)(F)F)c1	-	?	-	100!	0	-

Screening results deposited in PubChem BioAssay by National Center for Advancing Translational Sciences (NCATS).
